KAT2A inh: qHTS Assay for Inhibitors of GCN5L2 | Histone acetyltransferase KAT2A (Homo sapiens), Q92830 | GCN5L2 HAT assay, ThioGlo1 CoA-SH fluorescence | Potency, µM (titrated, usually from 58.9 µM), without a hit: at the top dose activity change, negative = inhibition, usual class: inhibitors | hit rate 0.21% among 390,000 | AID 504327, 2011; also: potency is read from the fitted curve at half-maximal effect
Target sequence (Q92830 whole entry, looked up): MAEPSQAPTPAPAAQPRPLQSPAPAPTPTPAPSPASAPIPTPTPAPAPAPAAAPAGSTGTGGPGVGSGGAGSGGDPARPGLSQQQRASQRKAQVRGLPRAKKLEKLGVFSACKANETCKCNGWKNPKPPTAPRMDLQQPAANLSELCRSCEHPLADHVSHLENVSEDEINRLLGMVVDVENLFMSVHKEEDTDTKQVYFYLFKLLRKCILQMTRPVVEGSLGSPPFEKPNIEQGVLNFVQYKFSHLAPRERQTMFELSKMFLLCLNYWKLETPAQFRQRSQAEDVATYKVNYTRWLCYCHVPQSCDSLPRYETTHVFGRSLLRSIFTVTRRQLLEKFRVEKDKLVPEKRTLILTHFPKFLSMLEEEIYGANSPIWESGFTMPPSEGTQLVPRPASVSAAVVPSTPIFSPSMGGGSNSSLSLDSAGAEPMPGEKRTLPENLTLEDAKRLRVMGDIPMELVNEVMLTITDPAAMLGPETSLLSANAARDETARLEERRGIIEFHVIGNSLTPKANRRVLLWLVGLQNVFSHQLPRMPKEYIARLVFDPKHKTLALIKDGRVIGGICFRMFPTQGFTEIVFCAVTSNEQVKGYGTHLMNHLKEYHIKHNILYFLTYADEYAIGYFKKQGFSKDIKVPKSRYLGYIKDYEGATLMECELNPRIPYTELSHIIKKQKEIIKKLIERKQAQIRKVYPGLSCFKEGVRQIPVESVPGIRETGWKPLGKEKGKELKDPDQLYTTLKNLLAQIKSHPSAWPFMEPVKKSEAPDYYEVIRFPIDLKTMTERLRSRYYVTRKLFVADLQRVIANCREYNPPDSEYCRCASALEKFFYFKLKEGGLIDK
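Enzyme at 20nM final was mixed with library compounds for 15 min at room temperature. Peptide H3(1-25) at 75uM, acetyl-CoA at 70uM and ThioGlo1 at 50uM were then added. Plates were read immediately and after 20 min (Ex340nm/Em540nm).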
Giardia kill: Small Molecules that selectively kill Giardia lamblia: qHTS. activity change, % at 7.66 µM, hits read low. Giardia lamblia trophozoite viability. hit rate 0.15% among 340,000. AID 540267, 2011; in the data active = activity change below about -80%; inconclusive = between about -30% and that limit;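 also: parasites exposed to compound for two days anaerobically before the ATP read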
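Each well holds 100 Giardia trophozoites and compound. After two days (48 hrs) at 37 deg C in anaerobic conditions, ATP is quantified by luminescence.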
TrxR1 inh: qHTS Assay for Inhibitors of Mammalian Selenoprotein Thioredoxin Reductase 1 (TrxR1): qHTS; Thioredoxin reductase 1, cytoplasmic (Rattus norvegicus), O89049; recombinant rTrxR1, NADPH fluorescence consumption, selenite substrate; Potency, µM (doses to about 114 µM), for the others: at the highest dose activity change, negative = inhibition, hits mostly inhibitors; hit rate 1% among 390,000; AID 588453, 2011; also: potency is read from the fitted curve at half-maximal effect; nearly all actives have a fitted effect of over 65% in size
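Rat TrxR1 (90 nM in the dispensed reagent) was pre-reduced with 400 uM NADPH for 5 min at room temperature, then incubated with compound for 15 min. After 400 uM selenite was added, NADPH fluorescence (Ex 340/Em 450 nm) was followed for 8 min.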
Pin1 inhibitor: qHTS Assay to Find Inhibitors of Pin1; Peptidyl-prolyl cis-trans isomerase NIMA-interacting 1 (Homo sapiens), Q13526; Pin1 FP peptide displacement, HiFluor488, 10 min; Potency, µM (titrated, usually from 115 µM), for inactives: at the highest dose activity, negative = inhibition, most hits filed as inhibitors; hit rate 0.009% among 390,000; AID 504891, 2011; active = well fitted inhibition curve with a large enough effect in the polarisation, with a control signal flat, not every such curve was filed as active; inconclusive = small, poorly fitted or top-dose-only effect, or effect the other way, or a change in a side signal; inactive = no such curve, though single readings can be large or run the other way; the % refers to the polarisation; also: potency is read from the fitted curve at half-maximal effect
GALK inh: qHTS Assay for Inhibitors of Human Galactokinase (GALK); P51570; Purified GALK, Kinase-Glo residual ATP luminescence; Potency, µM (titrated, usually from 57.5 µM), for inactives: at the highest dose activity change, negative = inhibition, usual class: inhibitors; hit rate 0.007% among 270,000; AID 1868, 2009; also: potency is read from the fitted curve at half-maximal effect
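Quantitative HTS: GALK 5 nM, ATP 35 uM, galactose 100 uM, 1 h room temperature, then luciferase-based ATP detection.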
TrxR1 substrate: qHTS Assay for Substrates of Mammalian Selenoprotein Thioredoxin Reductase 1 (TrxR1): qHTS. Thioredoxin reductase 1, cytoplasmic (Rattus norvegicus), O89049. purified TrxR1 substrate turnover, NADPH consumption readout. Potency, µM (doses to about 114 µM), inactives show at the top dose activity change, negative = substrate turnover. hit rate 0.01% among 390,000; also: potency is read from the fitted curve at half-maximal effect; nearly all actives have a fitted effect of over 50% in size
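Rat TrxR1, dispensed at 90 nM, was prereduced with 400 uM NADPH (final) for 5 min at ~22 deg C, then incubated with compound 15 min before 400 uM selenite. A first-read NADPH fluorescence drop versus no-compound background flagged substrates.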
Starred values were filed as active, the others as inactive; ? = inconclusive; nt = not tested or not shown; ! = not active in a repeat; [ ] = remark or other dose. Rows were chosen to be rich in hits. Some 1.3% of all compounds tested hit in one or more screens of this group. Unless noted, calls follow the shape of the dose curve; as a rule, active = well fitted curve in the direction sought with a large enough effect; inconclusive = small, poorly fitted or top-dose-only effect, or another doubt; inactive = no such curve, though single readings can be large; an effect the other way counts as inactive or inconclusive. % is scaled to controls: 0 for no effect and ±100 for the full control effect.

SMILES	KAT2A inh	Giardia kill	TrxR1 inh	Pin1 inhibitor	GALK inh	TrxR1 substrate
O=[N+]([O-])c1cccnc1S(=O)(=O)c1ccccc1	0%	-1	1.1µM*	3%	-7%	1%
O=C(CC(Nc1ccccc1Cl)C(=O)O)c1ccccc1 (stereo not given)	14%	-5	4.5µM*	-13%	-3%	14%[57.1 µM]
CCSc1nnc(NC(=O)c2nc(S(=O)(=O)Cc3ccc(F)cc3)ncc2Cl)s1	-9%	2	25µM*	-11%	1%	-1%
COc1ccc(C2C3=C(N=CN(CCN4CCOCC4)C3N)Oc3ccccc32)cc1OC (stereo not given)	nt	nt	nt	2%	nt	nt
CCc1ccc(NC(=O)CSc2nccn2-c2ccc(F)cc2)cc1	1%	nt	8%[57.1 µM]	-1%	nt	-1%[57.1 µM]
CCOc1ccc(C(=O)N2CCC(c3nnc(-c4ccccc4OC)o3)CC2)cc1	-1%	nt	0%	1%	nt	-7%
Cc1nnc(SCC(=O)NCc2ccco2)n1-c1ccccc1	-7%	2	-4%	4%	1%	0%
CCCc1cnc2c(c1SCC(=O)N(C)c1ccccc1)c(=O)n(C)c(=O)n2C	5%	nt	24%[57.1 µM]	-5%	nt	6%[57.1 µM]
CC(CN1c2ccccc2Sc2ccccc21)N(C)C (stereo not given)	-5%	-1	12µM*!	-1%	-2%	17%[57.1 µM]
CC1=C(SCc2ccccc2)C(=O)c2ccccc2C1=O	nt	1	-43%[57.1 µM]	?	nt	-5%[2.29 µM]
CCS(=O)(=O)Nc1cc(-c2cn3ccc(C)cc3n2)ccc1C	-2%	nt	16%	2%	nt	62%
COc1ccc(NC(=O)CCS(=O)(=O)c2nc(-c3ccc4c(c3)OCO4)cc(C(F)(F)F)n2)cc1	-3%	nt	?	?	nt	-6%
Nc1nc(-c2ccc3c(c2)OCCO3)c(CC(=O)O)s1	35µM*	10	2%[57.1 µM]	8%	6%	-7%
COC(=O)c1ccc(NCc2c(O)ccc(O)c2Br)cc1Cl	nt	14	32µM*	2%	nt	-9%
O=C(CCC(=O)N1CCSc2ccccc21)NCc1cccc(Cl)c1	4.5µM*	-8	12%[57.1 µM]	2%	nt	3%[57.1 µM]
CC1CC(=Cc2ccc(N)cc2)C(=O)O1 (stereo not given)	nt	0	8%[2.29 µM]	4%	nt	0%[2.29 µM]
CCOC(=O)CSc1nnc(NCC(=O)OC)c(=O)[nH]1	9%	10	10µM*	-4%	1%	3%
Cc1oc2c(c1C(=O)NCc1cccnc1)C(=O)c1ccccc1C2=O	-18%	-86*	27%	-4%	0%	0%
CN(C)Cc1c(O)ccc2ccccc12	-3%	-10	?	-5%	5%	16%
CCOc1ccc(N2C(=O)C(C)CNC2=S)cc1 (stereo not given)	nt	-14	14%[11.4 µM]	-8%	nt	12%[57.1 µM]
CC1(C)CC(=O)C2=C(C1)OC(N)=C(C#N)C21CCC2(CC1)OCCO2	nt	-6	8.9µM*	?	-1%	15%
CCC(C)Sc1ccc(-c2nc3cnccn3c2NC2CCCCC2)cc1 (stereo not given)	28µM*	-8	17%	6%	nt	18%
CCN1C(=O)[C@H]2[C@H]3[C@H](O)[C@H](O)CC(=O)[C@@H]3CC[C@H]2C1=O	nt	nt	12%	nt	nt	0%
Nc1cc(OC(=O)c2cccs2)nn1S(=O)(=O)c1ccc(F)cc1	-1%	17	79µM*	?	-1%	4%
Cc1cc(C(=O)OCC(=O)NC(C)c2ccccc2)c(C)o1 (stereo not given)	0%	-3	7%	1%	8%	-2%
SMILES	KAT2A inh	Giardia kill	TrxR1 inh	Pin1 inhibitor	GALK inh	TrxR1 substrate
COc1ccccc1N1CCN(C(=O)CSc2nc3ccccc3nc2Cc2ccc(F)cc2)CC1	-8%	nt	23%[57.1 µM]	22%	nt	0%[57.1 µM]
C=CC[n+]1cccc2cccc(O)c21	nt	nt	14%	nt	nt	0%
COc1cc(Cl)c(C)cc1NC(=O)CSc1ncc(S(=O)(=O)c2ccc(C(C)(C)C)cc2)c(=O)[nH]1	18µM*	nt	-19%	nt	nt	-5%
N#CC(C#N)=Cc1ccc(OC(=O)c2ccccn2)cc1	-4%	1	13µM*	-1%	1%	0%[57.1 µM]
CC1CC(=Cc2ccc([N+](=O)[O-])cc2)C(=O)O1 (stereo not given)	nt	-4	7%[57.1 µM]	1%	nt	8%[57.1 µM]
CCOC(=O)c1c(NC(=S)NC)sc2c1CC(C)(C)SC2	16%	14	11µM*	3%	0%	2%
O=C(Nc1nc2n(n1)C(c1ccccc1)C=C(c1ccccc1)N2)c1ccccc1 (stereo not given)	-15%	nt	56µM*	50%	nt	10%
Cc1cc(=S)cc(C)n1CCCO	-2%	21	13µM*	9%	1%	-12%
COc1ccc(C2NC(=S)N3C(c4ccc(OC)cc4)NC(=S)N23)cc1 (stereo not given)	-19%	26	-22%[57.1 µM]	2%	2%	-6%[57.1 µM]
CCOc1ccc(C(=O)NC2C(=O)N3C(C(=O)O)=C(COC(C)=O)CSC23)cc1OCC (stereo not given)	-5%	-10	56µM*	?	nt	-6%
CN(C(=O)COC(=O)c1ccccc1OCC(=O)Nc1ccc(Br)cc1)c1ccccc1	nt	nt	30%	nt	nt	6%
COc1ccc(F)c(Cn2cnc3c(cnn3C(C)(C)C)c2=O)c1Cl	nt	nt	12%	nt	nt	5%
Nc1cc(OC(=O)c2cccs2)nn1S(=O)(=O)c1ccccc1	-2%	21	-1%[57.1 µM]	-6%	-2%	12%[57.1 µM]
Cc1ccc(/C=C/C(=O)Nc2cccc3ncccc23)o1	-3%	-14	10µM*	-2%	1%	-4%
CCOC(=O)c1ccc(N2N=C(C)/C(=C/C=C/c3ccco3)C2=O)cc1	-13%	-5	-10%	-11%	-1%	-2%
C[n+]1cc2c3c(ccc2c2ccc4cc5c(cc4c21)OCO5)OCO3	16µM*!	?	?	-8%	nt	33%[57.1 µM]
O=C1CNC(=O)/C1=C/c1ccc(O)cc1	-25%	4	20µM*	2%	-4%	?
O=C(c1ccco1)N1CCN(Cc2csc(-c3ccccc3Cl)n2)CC1	-7%	-10	71µM*	-1%	-5%	1%
COc1ccc(-c2nc3ccc(NC(=O)COC(C)=O)cc3c(=O)n2Cc2ccccc2)cc1COc1ccc(NC(C)=O)cc1	nt	-17	35µM*	1%	nt	-1%
Nc1nc(Sc2ccc([N+](=O)[O-])c3nonc23)c2[nH]cnc2n1	nt	-2	1.3µM*	?	nt	-32%

Screening results as filed in PubChem.
